Measurements from PubChem BioAssay AID1159580 (chemical genetic matrix, 2015).
“And” between values parts separate entries of the source, which are not always exact repeats. Equal entries are not always repeated. Screen size: about 5,500 compounds; about 2,000 (36%) were called active. About 18% were inconclusive and are not listed. No stated cut-off is given here; in the data, active means normalized growth mostly below about 0.91 (no sharp cut-off); inconclusive means no clear call, values can overlap the other calls; inactive means mostly above about 0.92. The list shows a part of the results.

Test: chemical genetic growth profiling, strain panel (AID 1159580);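 further: tested at 20 µM; growth read once vehicle control cultures reached saturation at 30 °C; 1 = growth at the plate median or of vehicle wells; lower values mean less growth of the strain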
Settings: S. cerevisiae deletion strains, growth OD

Measured: normalized growth

CC(C(=O)O)c1ccc(N2Cc3ccccc3C2=O)cc1 (configuration not stated)
inactive: locus YAL021C, strain ccr4, hits give low values 0.994 | locus YAL026C, strain drs2, hits give low values 1 | locus YAL030W, strain snc1, hits give low values 0.994 | locus YBL061C, strain skt5, hits give low values 0.983 | locus YBR009C, strain hhf1, hits give low values 0.97 | locus YBR021W, strain FUR4, hits give low values 1.01 | locus YBR023C, strain chs3, hits give low values 0.966 | locus YBR171W, strain sec66, hits give low values 0.971 | locus YBR229C, strain ROT2, hits give low values 1.01 | locus YBR231C, strain swc5, hits give low values 0.993 | locus YBR279W, strain paf1, hits give low values 0.972 | locus YCL011C, strain gbp2, hits give low values 0.946 | locus YCL016C, strain dcc1, hits give low values 0.956 | locus YCL029C, strain bik1, hits give low values 0.996 | locus YCL061C, strain MRC1, hits give low values 0.986 | locus YCL069W, strain vba3, hits give low values 0.994 | locus YCR088W, strain abp1, hits give low values 0.987 | locus YDL005C, strain med2, hits give low values 0.991 | locus YDL035C, strain GPR1, hits give low values 1.02 | locus YDL040C, strain nat1, hits give low values 0.989 | locus YDL074C, strain BRE1, hits give low values 1.02 | locus YDL101C, strain DUN1, hits give low values 1.01 | locus YDL185W, strain tfp1, hits give low values 0.989 | locus YDL192W, strain arf1, hits give low values 0.99 | locus YDR001C, strain nth1, hits give low values 0.99 | locus YDR069C, strain doa4, hits give low values 0.993 | locus YDR101C, strain arx1, hits give low values 1 | locus YDR137W, strain rgp1, hits give low values 0.988 | locus YDR159W, strain sac3, hits give low values 1.05 | locus YDR162C, strain NBP2, hits give low values 1.01 | locus YDR195W, strain ref2 1.01 | locus YDR297W, strain sur2, hits give low values 0.99 | locus YDR318W, strain mcm21, hits give low values 0.99 | locus YDR334W, strain swr1, hits give low values 0.986 | locus YDR335W, strain msn5, hits give low values 0.993 | locus YDR388W, hits give low values 0.992 | locus YDR392W, strain spt3, hits give low values 0.988 | locus YDR502C, strain sam2, hits give low values 1 | locus YEL003W, strain gim4, hits give low values 1.01 | locus YEL037C, strain rad23, hits give low values 0.975 | locus YEL061C, strain CIN8 (second series), hits give low values 0.99 | locus YEL061C, strain CIN8, hits give low values 1.01 | locus YER015W, strain faa2, hits give low values 1 | locus YER016W, strain bim1, hits give low values 0.993 | locus YER110C, hits give low values 0.994 | locus YER111C, strain swi4, hits give low values 0.985 | locus YER155C, strain BEM2 (second series), hits give low values 0.948 | locus YER155C, strain BEM2, hits give low values 1.02 | locus YER167W, strain BCK2, hits give low values 1.01 | locus YFR010W, strain ubp6, hits give low values 1 | locus YGL078C, strain dbp3, hits give low values 0.985 | locus YGL086W, strain mad1, hits give low values 1.01 | locus YGL167C, strain pmr1, hits give low values 0.991 | locus YGL173C, strain kem1, hits give low values 0.997 | locus YGL227W, strain vid30, hits give low values 0.988 | locus YGL240W, strain doc1, hits give low values 1 | locus YGL248W, strain PDE1, hits give low values 1.02 | locus YGL253W, strain hxk2, hits give low values 1 | locus YGR135W, strain pre9, hits give low values 0.971 | locus YGR252W, strain gcn5, hits give low values 0.938 | locus YHR013C, strain ard1, hits give low values 0.961 | locus YHR027C, strain rpn1, hits give low values 0.986 | locus YHR030C, strain SLT2, hits give low values 1.01 and 0.993 | locus YHR079C, strain IRE1 (second series), hits give low values 1.01 | locus YHR079C, strain IRE1, hits give low values 0.987 | locus YHR094C, strain hxt1, hits give low values 0.987 | locus YHR129C, strain ARP1, hits give low values 1.02 | locus YHR142W, strain chs7, hits give low values 0.941 | locus YHR200W, strain rpn10, hits give low values 1 | locus YIL066C, strain RNR3, hits give low values 1.02 | locus YIL073C, strain SPO22, hits give low values 1 | locus YIL125W, strain kgd1, hits give low values 0.984 | locus YIR030C, strain dcg1, hits give low values 0.996 | locus YJL092W, strain hpr5, hits give low values 0.959 | locus YJL095W, strain BCK1 (second series), hits give low values 0.994 | locus YJL095W, strain BCK1, hits give low values 1.01 and 0.986 | locus YJL115W, strain asf1, hits give low values 0.982 | locus YJL129C, strain trk1, hits give low values 0.965 | locus YJL134W, strain LCB3, hits give low values 1.01 | locus YJL154C, strain vps35, hits give low values 0.987 | locus YJL164C, strain tpk1, hits give low values 0.988 | locus YJL166W, strain qcr8, hits give low values 0.987 | locus YJL168C, strain set2, hits give low values 0.98 | locus YJL187C, strain SWE1 (second series), hits give low values 1.01 | locus YJL187C, strain SWE1, hits give low values 0.993 | locus YJR043C, strain POL32, hits give low values 1.02 | locus YJR066W, strain TOR1, hits give low values 0.914
